According to PubChem BioAssay AID588342 (National Center for Advancing Translational Sciences (NCATS), 2011):
Hit rate of the full screen: of about 360,000 compounds, about 25,000 (6.9%) were called active. A call without a number means that no potency is given here. Not shown: some 9% with an inconclusive outcome. Calls follow the shape of the dose curve; as a rule, active = well fitted inhibition curve with a large enough effect; inconclusive = small, poorly fitted or top-dose-only effect; inactive = flat fitted curve, though single readings scatter. For the sample, actives were picked, then their nearest neighbours and some compounds at random.

Target: Luciferin 4-monooxygenase (Photinus pyralis) (UniProt P08659)
Assay: qHTS profiling assay for firefly luciferase inhibitor/activator using purifed enzyme and Km concentrations of substrates (counterscreen for miR-21 project); also: nearly all actives have a fitted effect of over 55% in size
Conditions: purified FLuc, luminescence inhibition; series mostly up to 57.5 µM
Summary of the method: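 Biochemical qHTS of compounds, final roughly 60 µM downward over six points, against 10 nM purified firefly luciferase using Km concentrations of substrates (10 uM D-luciferin, 10 uM ATP) in Tris acetate pH 7.5 buffer; luminescence output.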
Potency is read from the fitted curve at half-maximal effect.

Luciferin 4-monooxygenase (Photinus pyralis), sequence (P08659 whole entry, looked up): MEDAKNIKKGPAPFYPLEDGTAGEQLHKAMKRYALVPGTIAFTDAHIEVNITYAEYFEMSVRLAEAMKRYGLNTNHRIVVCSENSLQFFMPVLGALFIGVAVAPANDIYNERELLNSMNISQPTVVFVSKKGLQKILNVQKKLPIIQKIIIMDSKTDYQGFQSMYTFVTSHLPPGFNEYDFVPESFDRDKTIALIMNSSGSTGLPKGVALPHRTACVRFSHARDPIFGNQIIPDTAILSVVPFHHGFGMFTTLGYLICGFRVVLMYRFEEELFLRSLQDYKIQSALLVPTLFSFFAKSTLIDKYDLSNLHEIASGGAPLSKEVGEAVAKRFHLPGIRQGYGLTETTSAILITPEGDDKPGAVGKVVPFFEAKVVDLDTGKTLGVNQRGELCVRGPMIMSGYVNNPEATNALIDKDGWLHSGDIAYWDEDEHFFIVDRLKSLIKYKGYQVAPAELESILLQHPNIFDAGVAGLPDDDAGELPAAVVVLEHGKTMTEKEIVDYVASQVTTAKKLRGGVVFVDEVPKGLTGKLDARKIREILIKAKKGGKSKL

| Compound | Potency |
| --- | --- |
| Cc1ccc(CC(=O)Nc2ccc(S(=O)(=O)N3CCOCC3)cc2)cc1C | inactive |
| O=S(=O)(c1ccc2nc(N3CCN(c4cccc(Cl)c4)CC3)ccc2c1)N1CCCCC1 | inactive |
| O=C(Nc1ccc(Br)cc1)c1ccc(Br)c(S(=O)(=O)NCc2ccccc2)c1 | inactive |
| Cc1ccc(NC(=O)NCC(c2cccnc2)N2CCOCC2)cc1 (stereo unspecified) | inactive |
| COc1ccc(S(=O)(=O)NCCCCOc2ccc(Cl)cc2)cc1 | inactive |
| COc1ccc(C(=O)CSc2nc(C)cc(C)n2)cc1[N+](=O)[O-] | inactive |
| O=C(CSc1ccccc1)Nc1cccc(S(=O)(=O)N2CCOCC2)c1 | inactive |
| CCOC(=O)C1CCN(c2c(Nc3cc(C)cc(C)c3)c(=O)c2=O)CC1 | inactive |
| CC(=O)C1=C(C)NC(=O)NC1c1cc(Br)ccc1OCC#N (stereo unspecified) | inactive |
| CCCN1CCN(CCCNC(=O)c2cnn(-c3ccc(C)cc3)c2-n2cccc2)CC1 | inactive |
| Cc1ccc(CNC(=O)CCc2c(C)nn(-c3ccc(N4CCCC4)nn3)c2C)cc1 | inactive |
| CN(C)S(=O)(=O)c1cccc(NC(=O)COC(=O)C2(c3ccccc3F)CCCC2)c1 | inactive |
| CC(C)Nc1nnc(SCC(=O)c2c[nH]c3ccccc23)s1 | inactive |
| CCc1ccc(NC(=O)C2CCCN2S(=O)(=O)c2ccc3nc(-c4ccccc4)[nH]c3c2)cc1 (stereo unspecified) | inactive |
| Cc1csc2nc(COc3ccc(NC(=O)COc4ccccc4)cc3)cc(=O)n12 | inactive |
| CCOc1ccccc1/C=N/Nc1nc2ccccc2o1 | inactive |
| CCOC(=O)CCc1c(C)c2ccc(OCc3nn[nH]n3)c(C)c2oc1=O | 15.1 µM (active) |
| O=C(COc1ccccc1)NCc1ccc2c(c1)CCN2C(=O)c1ccc(F)cc1 | inactive |
| O=C(CSc1nnnn1C1CCCC1)N1CCCCC1 | 19 µM (active) |
| CN(C)/N=C/c1cn(-c2ccccc2)nc1-c1cccnc1 | inactive |
| COc1ccccc1NC(=O)C1=C(C)Nc2nc(SCC(=O)c3ccc(C)cc3)nn2C1c1ccccc1C (stereo unspecified) | inactive |
| O=C(Nc1ccccc1)c1ccc(NC(=O)c2cccs2)cc1 | inactive |
| CCOC(=O)c1ccc(NC2=CC(c3ccc(OCC)cc3)N(c3ccc(C(=O)OCC)cc3)C2=O)cc1 (stereo unspecified) | inactive |
| Cc1cc(Cl)ccc1OCC(=O)N(Cc1ccc(N(C)C)cc1)C1CCS(=O)(=O)C1 (stereo unspecified) | inactive |
| CCOc1ccc2nc(N3CCCC(C(=O)Nc4cc(C)ccc4C)C3)sc2c1 (stereo unspecified) | 2.39 µM (active) |
| Cc1c(NC(=O)C(C)(C)C)cccc1-c1nc2ccccc2s1 | 4.78 µM (active) |
